# Bioassay records: PubChem, National Center for Advancing Translational Sciences (NCATS)
# This is a sample that favours compounds with a hit; in the whole collection about 2.9% have one here.
# Nrf2 ARE act: qHTS of Nrf2 Activators. Potency, µM (titrated, usually from 46.1 µM), without a hit: at the top dose activation, most hits filed as activators. AREc32 ARE-luciferase reporter (MCF7-derived line), luminescence, 24 h. hit rate 0.31% among 410,000; further: % of control where 0% means no effect; nearly all actives have a fitted effect of over 65% in size
#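 Each well held 1000 AREc32 cells, which were incubated with compound for 24 hr at 37 deg C after overnight attachment, and ARE reporter activity was quantified by firefly luciferase luminescence.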
# ATXN2 expr inh: Primary qHTS for Inhibitors of ATXN expression; HEK-293 ATXN2-luciferase reporter, luminescence, 24 h; Potency, µM (doses to about 57 µM), for the others: top-dose activity change, negative = inhibition, hits mostly inhibitors; hit rate 0.72% among 360,000; AID 1745845, 2022; further: on the % scale 0 is the no-effect control and ±100 the full control effect; nearly all actives have a fitted effect of over 55% in size
#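 ATXN2-luciferase reporter cells (luciferase flanked by upstream and downstream ATXN2 gene portions) were treated 24 h at 37 °C with compounds at up to 57 uM. SteadyGlo luminescence gave expression; GF-AFC fluorescence gave viability.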
# ATXN viability: Viability Counterscreen for Primary qHTS for Inhibitors of ATXN expression | hit rate 0.49% among 400,000 | Potency, µM (top dose mostly 56.7 µM), usual class: cytotoxic | S2 cells (HEK-293 line with an ATXN2-luciferase reporter) viability, CellTiter-Fluor protease fluorescence, 24 h | AID 651635, 2014; further: nearly all actives have a fitted effect of over 40% in size
# A549 tox-1: Nrf2 qHTS screen for inhibitors: counterscreen for cytotoxicity; A549 ARE-Fluc cells, CellTiter-Fluor viability, 18-24 h; Potency, µM (titrated, usually from 46 µM), for the others: at the top dose activity change, negative = cytotoxicity, hits mostly inhibitors; hit rate 0.16% among 390,000; AID 504648, 2011; further: on the % scale 0 is the no-effect control and ±100 the full control effect
#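 Cytotoxicity counterscreen: CellTiter-Fluor fluorescence was measured in A549 ARE_Fluc cells after 18-24 h of compound exposure in a concentration series. The subsequent BugLite luminescent read reports ARE-luciferase activity.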
# Nrf2 block: Nrf2 qHTS screen for inhibitors; A549 ARE-Fluc reporter, luciferase luminescence, 18-24 h; Potency, µM (top dose mostly 46 µM), inactives show at the top dose activity change, negative = inhibition, most hits filed as inhibitors; hit rate 2.1% among 360,000; AID 504444, 2011; further: on the % scale 0 is the no-effect control and ±100 the full control effect; nearly all actives have a fitted effect of over 60% in size
#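 A549 ARE_Fluc cells, 5000/well, 5% FBS OPTI-MEM; compounds in dose-response, 18-24 h at 37 °C/5% CO2; CellTiter-Fluor viability read (Ex 405/Em 525), then BugLite luciferase luminescence = Nrf2 activity.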
# FLuc counter 3: Nrf2 qHTS screen for inhibitors: Purified Fluc Biochemical Counterscreen for Hit Validation; hit rate 4% among 1,400; AID 720522, 2013; shares compounds with Nrf2 block; purified firefly luciferase, luminescence inhibition; Potency, µM (top dose mostly 57.5 µM), for the others: at the highest dose activity change, negative = inhibition, most hits filed as inhibitors; further: on the % scale 0 is the no-effect control and ±100 the full control effect; nearly all actives have a fitted effect of over 65% in size
# Target sequence (P08659 whole entry, looked up): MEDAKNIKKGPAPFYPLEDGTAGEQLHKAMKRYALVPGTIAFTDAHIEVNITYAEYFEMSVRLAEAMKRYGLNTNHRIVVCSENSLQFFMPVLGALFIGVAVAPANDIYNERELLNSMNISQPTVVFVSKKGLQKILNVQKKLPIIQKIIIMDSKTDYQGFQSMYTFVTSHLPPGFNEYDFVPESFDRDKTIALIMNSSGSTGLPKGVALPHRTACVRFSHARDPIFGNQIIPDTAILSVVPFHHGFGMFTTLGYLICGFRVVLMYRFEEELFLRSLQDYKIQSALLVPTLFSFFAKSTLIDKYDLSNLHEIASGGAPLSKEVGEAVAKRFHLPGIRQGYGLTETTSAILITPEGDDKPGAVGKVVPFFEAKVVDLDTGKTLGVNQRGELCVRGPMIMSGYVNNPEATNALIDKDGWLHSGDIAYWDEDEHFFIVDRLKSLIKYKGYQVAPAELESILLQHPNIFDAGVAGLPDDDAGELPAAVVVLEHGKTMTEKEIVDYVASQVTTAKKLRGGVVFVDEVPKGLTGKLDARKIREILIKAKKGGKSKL
# A549 tox-2: Nrf2 qHTS screen for inhibitors: A549 ARE-Fluc Cytotoxicity Counterscreen for Hit Validation; shares compounds with Nrf2 block; A549 ARE-Fluc cells, cytotoxicity counterscreen; Potency, µM (titrated, usually from 46.1 µM), without a hit: top-dose activity change, negative = cytotoxicity, hits mostly inhibitors; hit rate 2% among 1,400;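 further: cells exposed to compounds for 18 to 24 hours; on the % scale 0 is the no-effect control and ±100 the full control effect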
# ARE-Fluc inh: Nrf2 qHTS screen for inhibitors: Nrf2 A549 ARE-Fluc Confirmation Assay for Hit Validation. shares compounds with Nrf2 block. A549 ARE-firefly luciferase reporter, luminescence. Potency, µM (titrated, usually from 46.1 µM), inactives show top-dose activity change, negative = inhibition, most hits filed as inhibitors. hit rate 74% among 1,400. AID 720524, 2013; further: on the % scale 0 is the no-effect control and ±100 the full control effect; nearly all actives have a fitted effect of over 65% in size
# Starred values were filed as active, the others as inactive; i = inactive; ? = inconclusive; . = no result given. The call rests on the fitted dose curve; in most records, active means well fitted curve in the direction sought with a large enough effect; inconclusive means small, poorly fitted or top-dose-only effect, or another doubt; inactive means no such curve, though single readings can be large; an effect the other way counts as inactive or inconclusive. Potency means the concentration at half of the fitted maximal effect.
SMILES,Nrf2 ARE act,ATXN2 expr inh,ATXN viability,A549 tox-1,Nrf2 block,FLuc counter 3,A549 tox-2,ARE-Fluc inh
Cc1onc(-c2ccccc2)c1C(=O)Cl,.,0%,i,.,.,.,.,.
CCc1ccc(CCC(=O)Nc2ccc(C)c(C)c2)o1,5%,29%,i,14%,4%,.,.,.
COc1ccc(OC)c2c1C(=O)c1ccccc1C2=O,0%,1%,i,-14%,-24%,.,.,.
CC1CC2C3CCC4=CC(=O)C=CC4(C)C3(F)C(O)CC2(C)C1(O)C(=O)CO (stereo not drawn),0%,.,i,-12%,?,.,.,.
Cc1cc(C)nc(Nc2n[nH]c(C)n2)n1,0%,.,i,2%,5.8µM*,-2%,2%,-2%
O=C(COC(=O)CN1C(=O)C2CCCCC2C1=O)NCc1ccc(Cl)cc1Cl (stereo not drawn),-1%,1%,i,-5%,-2%,.,.,.
C[n+]1ccccc1COc1ccc(C(C)(C)C)cc1,0%,8%,i,?,2.3µM*,-9%,-11%,5.2µM*
CC(=O)NCCn1ccc2ccccc21,0%,0%,i,15%,.,.,.,.
C=CCN(c1ccccc1)S(=O)(=O)c1cccc(C(=O)Nc2nc3ccccc3[nH]2)c1,5%,-25%,i,?,2.9µM*,-16%,0%,5.8µM*
Cc1ccc(N2C(N)=C(C#N)C(c3cccnc3)C3=C2CC(C)(C)CC3=O)cc1 (stereo not drawn),4%,-16%,?,-12%,.,.,.,.
O=C(O)c1[nH]c2ccccc2c1CC(=O)N1CCN(c2ccccc2)CC1,3%,-6%,i,1%,6%,.,.,.
Cc1ccc(NC(=O)/C=C/c2ccccc2Cl)cc1Cl,11%,5%,i,4%,24%,.,.,.
Cc1ccc(NC(=O)C2CCN(S(=O)(=O)c3ccc4c(c3)NC(=O)C(C)S4)CC2)cc1Cl (stereo not drawn),0%,.,?,?,1.3µM*,-10%,-27%,9.2µM*
CCN=c1scc(-c2ccc3c(c2)NC(=O)CO3)n1N=C1CCCC1,16%,-23%,i,-16%,16µM*,-10%,-12%,7.3µM*
CN(C)c1nc(-c2ccccn2)nnc1-c1ccccc1,-1%,8.9µM*,i,?,?,-2%,-13%,12µM*
Fc1ccc(/C=C/c2ccc3ccccc3n2)cc1,.,.,.,.,.,-25%,?,7.3µM*
C[C@H](CO)N1C[C@H](C)[C@@H](CN(C)Cc2ccc3c(c2)OCO3)Oc2c(NC(=O)C3CCCCC3)cccc2C1=O,4%,-22%,?,-18%,?,.,.,.
CC1(C)CC(N2CCCC2)=CC(=[N+]2CCCC2)C1,-1%,-29%,i,-15%,2.1µM*,0%,-13%,5.2µM*
O=C(NNC(=S)NC(=O)c1cccnc1)c1ccc(Cl)cc1,0%,-22%,i,.,?,.,.,.
Cc1cc([N+](=O)[O-])nn1Cc1noc(C(=O)NCc2ccc3c(c2)OCO3)n1,0%,-1%,i,-16%,?,.,.,.
CC(=O)c1cn(CC(=O)Nc2cccc(C)c2C)c2ccccc12,3%,-6%,i,-5%,5.2µM*,3%,-4%,?
CN(Cc1ccccc1)C1=CC(=[N+]2CCCCC2)CC(C)(C)C1,0%,?,i,?,4.6µM*,3%,-27%,0.82µM*
CN(Cc1ccccc1)Cc1nc2c(c(=O)n(C)c(=O)n2C)n1Cc1ccc(Cl)cc1,0%,-14%,i,.,15µM*,.,.,.
COc1cc2c(oc(=O)c3cc(C)cc(OC)c32)c2c(C3OC(C)C(O)C(C)(O)C3O)ccc(O)c12 (stereo not drawn),-2%,0%,?,5.8µM*,1.3µM*,-13%,?,1.8µM*
Cc1nn(-c2ccccc2)c(Cl)c1C(=O)OC(C)C(=O)Nc1ccc2c(c1)OCO2 (stereo not drawn),0%,-2%,i,-1%,-8%,.,.,.
SMILES,Nrf2 ARE act,ATXN2 expr inh,ATXN viability,A549 tox-1,Nrf2 block,FLuc counter 3,A549 tox-2,ARE-Fluc inh
COc1cccc(OCC(O)CN2CCC(CN3C(=O)c4cccc5cccc(c45)C3=O)CC2)c1 (stereo not drawn),16%,?,?,?,20%,.,.,.
Fc1ccc(Nc2nc3nonc3nc2Nc2cccc(C(F)(F)F)c2)cc1,-5%,.,.,8.2µM*,1.5µM*,-23%,5.8µM*,1µM*
CCCOC(c1ccccc1)(c1ccc(C(F)(F)F)cc1)C(Oc1nc(C)cc(C)n1)C(=O)O (stereo not drawn),0%,.,i,-28%,3.3µM*,-1%,-29%,1.8µM*
N#Cc1nc(-c2ccco2)oc1N1CCN(c2cccc(Cl)c2)CC1,0%,-20%,i,0%,1.8µM*,-23%,?,10µM*
CCN(CC)c1ccc(C=Nc2cccc(S(=O)(=O)N3CCOCC3)c2)c(O)c1,-1%,-3%,?,-6%,-12%,.,.,.
CCn1c(COc2cccc(C)c2C)nnc1SCC(=O)N1CCN(c2ccc(OC)cc2)CC1,0%,-18%,i,-6%,9.2µM*,-1%,-15%,8.2µM*
CC1=CC(=O)C2=C(C)CC[C@@H]3[C@H](OC(=O)[C@H]3C)[C@@H]12,0%,7%,i,-3%,6.5µM*,6%,-8%,6.5µM*
CCOc1ccc(CCNc2ncnc3onc(C)c23)cc1OCC,5%,-22%,i,1%,7.3µM*,3%,-3%,?
CC(C)[C@H](NC(=O)N1c2ccccc2NC(=O)[C@@H]1C(C)C)C(=O)N[C@@H](C(=O)O)c1ccccc1,-1%,-10%,i,1%,2%,.,.,.
O=C(NC(=S)Nc1cccc(Cl)c1N1CCCC1)c1ccc(-c2cccc([N+](=O)[O-])c2)o1,?,2%,i,6%,-27%,.,.,.
CCCCC(=O)Nc1ccc2c(c1)nc(CCNC(=O)c1ccco1)n2C,2%,27%,i,2%,5%,.,.,.
COc1ccc(CN2CCN(C(=O)c3ccc(S(=O)(=O)N4CCCCCC4)cc3)CC2)cc1,4%,-34%,i,-3%,?,.,.,.
CCOc1ccc(S(=O)(=O)N(C)c2ccc(OCC(=O)Nc3nc4ccccc4s3)cc2)cc1,3%,-13%,i,-12%,2.3µM*,2%,-2%,9.2µM*
